# Measured values: paper PMC4336329 (PLoS ONE, 2015)
# About 14,000 (4.5%) of roughly 310,000 compounds showed an effect of 50% or more. The effect is printed as a negative number. Shown is part of a subset that was picked to be rich in strong results.
# Molecular target: human ether-à-go-go-related gene (hERG) potassium channel (human, UniProt Q12809)
# Experiment: primary screen, population patch clamp on CHO cells stably expressing hERG; higher = less effect of the substance
# 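Also: peak tail current of the secondary pulse compared with the same well before compound.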
# Chain of human ether-à-go-go-related gene (hERG) potassium channel (Q12809 whole entry, looked up): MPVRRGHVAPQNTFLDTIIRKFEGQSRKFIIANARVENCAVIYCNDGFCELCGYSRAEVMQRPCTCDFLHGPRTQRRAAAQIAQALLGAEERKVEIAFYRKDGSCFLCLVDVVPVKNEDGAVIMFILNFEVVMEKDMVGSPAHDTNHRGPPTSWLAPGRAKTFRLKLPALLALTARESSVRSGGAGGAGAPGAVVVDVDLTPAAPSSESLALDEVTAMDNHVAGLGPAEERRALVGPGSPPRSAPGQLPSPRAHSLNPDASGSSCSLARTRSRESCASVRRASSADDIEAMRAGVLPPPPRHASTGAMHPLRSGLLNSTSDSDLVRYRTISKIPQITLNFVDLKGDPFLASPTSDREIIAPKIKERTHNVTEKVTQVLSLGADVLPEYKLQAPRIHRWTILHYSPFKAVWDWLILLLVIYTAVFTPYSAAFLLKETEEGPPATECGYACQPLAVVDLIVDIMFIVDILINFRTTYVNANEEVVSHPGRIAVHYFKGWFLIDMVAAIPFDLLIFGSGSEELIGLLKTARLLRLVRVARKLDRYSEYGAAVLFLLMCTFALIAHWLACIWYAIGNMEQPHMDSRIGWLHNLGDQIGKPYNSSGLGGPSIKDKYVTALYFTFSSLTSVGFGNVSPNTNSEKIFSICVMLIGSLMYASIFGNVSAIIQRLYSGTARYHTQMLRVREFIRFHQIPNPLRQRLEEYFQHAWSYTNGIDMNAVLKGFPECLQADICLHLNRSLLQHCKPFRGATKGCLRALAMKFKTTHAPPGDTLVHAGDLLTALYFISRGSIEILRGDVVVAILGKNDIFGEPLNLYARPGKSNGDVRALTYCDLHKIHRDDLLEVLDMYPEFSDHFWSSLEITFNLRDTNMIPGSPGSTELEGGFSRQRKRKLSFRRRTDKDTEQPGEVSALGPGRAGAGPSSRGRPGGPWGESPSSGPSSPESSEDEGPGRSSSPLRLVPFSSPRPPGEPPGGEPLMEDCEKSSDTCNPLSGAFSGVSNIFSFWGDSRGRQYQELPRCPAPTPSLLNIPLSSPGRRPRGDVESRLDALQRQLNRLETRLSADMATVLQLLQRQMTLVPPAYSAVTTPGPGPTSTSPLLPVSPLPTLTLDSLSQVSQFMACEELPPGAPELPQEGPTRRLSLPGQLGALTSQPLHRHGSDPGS
row,Compound,"hERG current change (%, negative = inhibition) at 10uM [%]"
1,CCOC(=O)N1CCC(NC(=O)C2CCCN(Cc3nc(-c4cccc(Cl)c4)oc3C)C2)CC1 (stereo not shown),-72.2
2,CN1CCN(C(=O)c2ccc3c(c2)N(Cc2cccc(Cl)c2)C(=O)c2ccccc2S3=O)CC1 (stereo not shown),-19.5
3,COc1ccc(C)cc1NC(=O)C(OC(=O)C1CC1)c1ccccc1 (stereo not shown),-12
4,Nc1nc(NCCCN2CCOCC2)nc(Nc2ccc(F)cc2)c1[N+](=O)[O-],-58.6
5,CC(=O)N1CCC2(CC1)CC(=O)c1cc(OCC(=O)N3CCC4(CC3)OCCO4)ccc1O2,18.5
6,Cc1ccc(NC(=O)CCN2CCC(C(N)=O)CC2)cc1,17.3
7,COc1ccc(/C=C2\CCCCC2=O)cc1,-6.19
8,CSc1cccc(NC(=O)C2C3C=CC4(O3)C2C(=O)N(CCN2CCOCC2)C4C(=O)NC2CCCCC2)c1 (stereo not shown),9.21
9,CCN(CC(=O)NCc1ccc(F)cc1)C(=O)c1ccc(C)o1,6.13
10,CN(C)S(=O)(=O)N1CCN(c2ccccc2)CC1,-1.78
11,Cc1c(NC(=O)OCCNC(=O)COc2ccc(Cl)cc2Cl)sc(=S)n1C,-5.51
12,COc1ccc(N2CSC3=C(C#N)C(c4ccc(OC)c(OC)c4)CC(=O)N3C2)c(OC)c1 (stereo not shown),-47.5
13,O=C(Cn1c2ccc(F)cc2c2nc3n(c(=O)c21)CCS3)Nc1ccccc1C(F)(F)F,15.6
14,COc1ccc(C2C3=C(CCCC3=O)Nc3nc(SCc4ccc(C(=O)O)cc4)nn32)cc1OC (stereo not shown),-3.79
15,Cl.O=C(NCC(c1cccs1)N1CCOCC1)c1ccc(Cl)s1 (stereo not shown),-21.6
16,COc1ccc(CNC(=O)CCn2c(=O)c3cccn3c3ccc(F)cc32)cc1,-7.82
17,COc1ccc(CCNC(=O)c2cc(S(=O)(=O)N(C)C)ccc2N2CCCC2)cc1,4.26
18,CCn1c(SCc2ccc(C(=O)Nc3nccs3)cc2)nnc1-c1ccc(NC(C)=O)cc1,1.21
19,CCCCn1c(CN2CCN(c3ccccc3)CC2)nc2c1c(=O)n(C)c(=O)n2C,-45.7
20,Cc1nn(Cc2ccccc2Cl)c(C)c1C(=O)N1CCN(c2ccccc2)CC1,-58.6
21,Clc1cccc(OCCN2CCN(CCOc3cccc(Cl)c3)CC2)c1,-70.8
22,O=C(Nc1cccc(Cl)c1)C1CCN(C(=O)c2cccs2)CC1,-16.8
23,C/C=C(\C)CN1CCC(n2nccc2NC(=O)CCOc2ccccc2)CC1,-31.5

row,Compound,"hERG current change (%, negative = inhibition) at 10uM [%]"
1,O=C(Nc1ccccc1)Nc1nnc(Cc2ccc(F)cc2)s1,20.1
2,COc1cc2c(cc1NC(=O)CN1C(=O)NC3(CCc4ccccc43)C1=O)oc1ccccc12 (stereo not shown),7.1
3,Cc1ccc(S(=O)(=O)NCC(=O)N(CC2CCCO2)C(C(=O)NC2CCCCC2)C(C)C)cc1 (stereo not shown),-52.7
4,Cc1[nH]c(=O)[nH]c(=O)c1S(=O)(=O)Nc1ccc(F)cc1Cl,17.1
5,Cc1ccc(S(=O)(=O)N2CCN(C(=O)Cc3ccccc3)CC2)cc1,-26.1
6,Cc1ccc(S(=O)(=O)Cn2nnnc2C(CC(C)C)N2CCC(C(N)=O)CC2)cc1 (stereo not shown),-12.2
7,CCc1nc(SCC(=O)N2CCN(C(=O)c3ccco3)CC2)c2c3c(sc2n1)CCCC3,-46
8,Cc1cc(C(=O)N2CCN(c3ccc([N+](=O)[O-])cc3)CC2)c(C)o1,-73.5
9,CN1CCN(Cc2cc(=O)oc3cc4c(cc23)CCC4)CC1,-8.2
10,C=CCN(CC=C)CCCOc1ccc(C)cc1OC.O=C(O)C(=O)O,-45.1
11,COC(=O)c1[nH]c2cccc(OC)c2c1NC(=O)C(C)N1CCC(C)CC1 (stereo not shown),-21.6
12,N#CCCN(Cc1ccccc1)S(=O)(=O)c1cccs1,-16.5
13,Cc1ccc(C(=O)N(C)Cc2ccc(N3CCOCC3)cc2)cc1S(=O)(=O)NCc1ccccc1,-55.6
14,Cc1ccc(C(=O)c2c3ccc([N+](=O)[O-])cc3[n+]([O-])n2CCC[NH3+])cc1.O=C([O-])C(F)(F)F,-65.4
15,COc1ccc(CC(=O)NC(C)c2nnc(SCCOc3ccc(OC)cc3)n2C)cc1 (stereo not shown),-11.2
16,CC1CCN(C(=O)COC(=O)c2cc([N+](=O)[O-])ccc2N2CCOCC2)CC1,-15
17,Cc1ccc(CN(C(=O)c2ccco2)C(C(=O)NC2CCCC2)c2cccnc2)cc1 (stereo not shown),-1.98
18,CCOC(=O)C1CCCN(c2nc3c(C)cccn3c(=O)c2/C=C(\C#N)C(=O)NCc2ccco2)C1 (stereo not shown),-49.7
19,CCOc1ccc(NC(=O)C(=O)NCC2CCCN2CC)cc1 (stereo not shown),-16.4
20,Cc1ccc(OCCCCn2c(CO)nc3ccccc32)cc1,-14.6
21,CN1CCc2nc(SCC(=O)Nc3ccc(Cl)cc3)c(C#N)cc2C1,-38.4
22,C#CCOC(=O)c1cc(Cl)c(=O)n(Cc2ccc(Cl)cc2Cl)c1,-18.8
23,O=C(NCCNC(=O)c1ccccn1)c1ccccc1,11.7
